This is an account of results in PubChem BioAssay AID2685 (National Center for Advancing Translational Sciences (NCATS), 2010).

In all, about 320,000 compounds went through this assay and about 2,100 (0.66%) were called active. Not shown: some 53% with an inconclusive outcome. The call rests on the fitted dose curve; in most records, active means well fitted inhibition curve with a large enough effect in the signal ratio, with a control signal flat (not every such curve was filed as active); inconclusive means small, poorly fitted or top-dose-only effect, or effect the other way, or a change in a side signal; inactive means flat fitted curve, though single readings scatter; the % refers to the signal ratio. Shown is part of a subset that was picked to be rich in actives.
Potency means the concentration at half of the fitted maximal effect.

The nature of the assay: qHTS Assay for Lipid Storage Modulators in Drosophila S3 Cells.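 On cell number change: cells counted by Cell Tracker Red CMTPX staining in the red channel.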 To be noted: BODIPY lipid droplet fluorescence, 18-24 h, cells fed with added oleic acid; cell number change: measured here: cell count max response; series mostly up to 46.1 µM. In a few lines: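 Drosophila S3 cells loaded with oleic acid (400 uM, as added) and compounds at several concentrations; lipid droplets imaged by 488-nm laser-scanning cytometry, 500–530 nm intensity and object ratio to cell channel. Percent activity normalized to 20 uM Triacsin C.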
(In general: Quantitative high-throughput screening tests each substance at several concentrations.)
Take `Cc1ccc(-c2nnn(CC(=O)N(Cc3ccco3)C(C(=O)NC(C)(C)C)c3cccs3)n2)o1` (stereo not given): the Potency result was “inactive” and the cell number change came to -15.2%. As to `O=C1NC2(Nc3ccccc31)C(=O)Nc1ccc(Br)cc12` (stereo not given), the Potency result is “inactive” and the cell number change was determined as -0.207%. The like results for `CN(CC(=O)Nc1c(Cl)cccc1Cl)C(=O)c1ccncc1` were, in that order, “inactive” and 22.3%. As for `O=C(CSc1nncs1)Nc1ccc(Cl)cn1`, the Potency entry was “inactive” and the cell number change is -5.79%. Turning to `CCOC(=O)N1CCN(C(=O)C2CCN(S(=O)(=O)c3cc(Cl)ccc3Cl)CC2)CC1`, the Potency entry is “inactive” and the cell number change is -24.4%. `CNC(=S)N/N=C/c1c(C(=O)OC)cnn1-c1ccc(F)cc1F`: the Potency result is “inactive” and the cell number change is 9.07%. On to `CN(C)c1ccc(/C=N/NC(=O)c2ccnn2C)cc1`, for which the Potency entry was “inactive” and the cell number change worked out at -10.8%. The like results for `CCOc1ccccc1NCc1cc(=O)oc2cc(C)ccc12` were, in that order, “inactive” and -3.97%.

Regarding `CCOC(=O)Cc1csc(NC(=S)NC(=O)c2ccc(C)cc2)n1`, the Potency result was “inactive” and the cell number change amounted to 12.7%. Take `CC(=O)Nc1ccc(C(=O)N/N=C/c2cccnc2)cc1`: the Potency entry was “inactive” and the cell number change is 0.939%. On to `CN(Cc1ccc(F)cc1)S(=O)(=O)c1nnc(NC(=O)c2ccccc2)s1`, for which the Potency result is “inactive” and the cell number change was 3.05%. Turning to `O=C(NC1CCCCC1)C1CCN(C(=O)c2ccccc2Cl)CC1`, the Potency entry was “inactive” and the cell number change was -4.35%. Turning to `COc1ccc(-c2nc(SC(C)C(=O)NC3CC3)n[nH]2)cc1` (stereo not given), the Potency is 1.84 µM (active) and the cell number change was -10%. The like results for `CCOC1=C/C(=C/c2c(N)n3nc(CC(=O)N4CCCC4)sc3nc2=O)C=CC1=O` were, in that order, “inactive” and -5.2%. For `CCOc1ccc(CCNC(=O)c2nnn(CC(=O)Nc3c(C)cc(C)cc3C)c2N)cc1OCC`, the Potency entry was “inactive” and the cell number change is 23.4%. The like results for `COc1ccc(OC)c(S(=O)(=O)N2CCC(C(=O)N3CCCCCC3)CC2)c1` were, in that order, “inactive” and 10.5%. Turning to `Cc1n[nH]c(C)c1S(=O)(=O)N1CCc2ccccc2C1`, the Potency result was “inactive” and the cell number change was found to be 24.8%.

Consider `O=C(Nc1cc(Cl)ccc1Oc1ccccc1)C1=COCCO1`, for which the Potency result is “inactive” and the cell number change is -27.8%.

With `C=CCSc1nnc(NC(=O)C2CC(=O)N(Cc3ccc(C)cc3)C2)s1` (stereo not given), the Potency result is “inactive” and the cell number change stood at -7.78%. Turning to `O=C(C1CCN(S(=O)(=O)N2CCOCC2)CC1)N1CCN(Cc2ccc3c(c2)OCO3)CC1`, the Potency entry is “inactive” and the cell number change stood at -10.4%. As to `Cn1cc(Br)c(NS(=O)(=O)c2ccc(Cl)s2)n1`, the Potency result was “inactive” and the cell number change was 7.84%.

Consider `Cc1onc(-c2ccccc2)c1C(N)=O`, for which the Potency result is “inactive”.

Turning to `CN(C)S(=O)(=O)Nc1cc(Cl)cc(Cl)c1`, the Potency was 18.4 µM (active) and the cell number change is -41.2%. For `Cc1cc(C)cc(NC(=O)c2sc3nc4n(c(=O)c3c2C)CCC4)c1`, the Potency was 18.4 µM (active) and the cell number change is -23.1%. In the case of `Cc1cccc(NC(=O)CSc2nc3ccccc3nc2N2CC(C)OC(C)C2)c1` (stereo not given), the Potency entry is “inactive” and the cell number change was 8.93%. With `CC1=C(C(=O)N(C)C)C(c2ccc(Cl)c(Cl)c2)NC(=O)N1` (stereo not given), the Potency is 3.66 µM (active) and the cell number change is -24.5%. On to `COc1cccc(CNC(=O)N[C@@H](C)C(=O)O)c1`, for which the Potency result was “inactive” and the cell number change is 1.68%. On to `COc1ccc(CCNC(=O)C2CCN(S(=O)(=O)c3cnc[nH]3)CC2)cc1OC`, for which the Potency entry is “inactive” and the cell number change was determined as 4.12%. With `O=C(/C=C/c1cccc([N+](=O)[O-])c1)c1ccc2c(c1)OCCO2`, the Potency is 18.4 µM (active) and the cell number change is -6.34%. The like results for `CCCN1CCC(N2CCCC(C(=O)O)C2)CC1` (stereo not given) were, in that order, “inactive” and 9.47%. Regarding `O=C(CN(c1ccccc1)S(=O)(=O)c1ccccc1)N/N=C/c1ccco1`, the Potency result is “inactive” and the cell number change is 6.67%.

For the compound `COc1ccc(NC(=O)C2=CC(c3ccc(C)cc3)=NS(=O)(=O)N2C)cc1`, the Potency was 5.17 µM (active) and the cell number change is 4.61%. As for `O=C(Cn1nnc2ccccc21)OCC(=O)c1ccccc1`, the Potency result was “inactive” and the cell number change came to -10.5%. On to `Cc1ccccc1C(=O)NC1CCN(Cc2nnnn2C(C)(C)C)CC1`, for which the Potency result was “inactive”. `CCOC(=O)C(C)(C)N(Cc1ccc(C)cc1)S(=O)(=O)c1ccc(Cl)c([N+](=O)[O-])c1`: the Potency result was “inactive” and the cell number change came to -25.3%. For the compound `COc1cc2[nH]c(=O)n(Cc3ccc(C(=O)NC4CCCC4)cc3)c(=O)c2cc1OC`, the Potency entry was “inactive”.

For the compound `CCCc1cc(=O)oc2cc(C)cc(OCC(=O)NCc3ccncc3)c12`, the Potency result is “inactive” and the cell number change was determined as 4.58%. Turning to `O=C(O)CCC(=O)OCC1CCCO1` (stereo not given), the Potency was 23.1 µM (active) and the cell number change was -20.4%.

As for `COc1ccc(C(=O)CSc2ccc3nnc(-c4cccnc4)n3n2)cc1`, the Potency entry was “inactive” and the cell number change was found to be -3.07%. With `O=C(CCl)Nc1c2c(nn1-c1ccccc1)CSC2`, the Potency was 20.6 µM (active) and the cell number change is -21.4%. The like results for `CCNc1nc(NCC)n2c(SCC(=O)Nc3ccccc3)nnc2n1` were, in that order, “inactive” and 9.23%. `Cc1cc(C)c2nc(-c3ccncc3)cc(C(=O)N3CCN(Cc4ccccc4Cl)CC3)c2c1`: the Potency result is “inactive” and the cell number change was -25.7%. On to `Cc1ccc(-n2nnnc2SCCNS(=O)(=O)c2ccccc2)cc1C`, for which the Potency entry is “inactive” and the cell number change was -14.2%. On to `C=CCC(Nc1ccccc1)c1ccc(OC)c(OC)c1` (stereo not given), for which the Potency result is “inactive” and the cell number change is 7.9%. As for `O=C(NCC(=O)N1CCN(c2ccccc2F)CC1)c1ccc(Br)o1`, the Potency entry is “inactive”. `CN(C)C(CNC(=O)c1ccc(S(=O)(=O)Nc2ccccc2)cc1)c1ccco1` (stereo not given): the Potency entry is “inactive” and the cell number change is 14.1%.

As for `O=C(NC1CCCC1)C1CCCN1C(=O)Oc1ccccc1` (stereo not given), the Potency result is “inactive” and the cell number change was -16.7%. Take `CCOc1ccc(NC(=O)Nc2cccc(C(=O)O)c2)cc1`: the Potency result was “inactive” and the cell number change is 14.2%. `Cc1ccc2nc(/C(C#N)=C/c3cn[nH]c3-c3ccc(F)cc3)[nH]c2c1`: the Potency entry was “inactive” and the cell number change is -24.5%. Take `Cc1ccc(-c2nnn(CC(=O)O)n2)cc1`: the Potency entry is “inactive”. On to `Cc1ccc(CC(CC(=O)NCCc2ccc3c(c2)OCO3)C(=O)O)cc1` (stereo not given), for which the Potency entry was “inactive”.

On to `O=C1CCCc2ccccc2N1`, for which the Potency entry was “inactive” and the cell number change stood at 15.4%. Turning to `CCCn1c(=O)c2sccc2n2c(CCCC(=O)NCc3ccco3)nnc12`, the Potency was 29.1 µM (active) and the cell number change was -3.77%. The like results for `CCCCCn1cnnc1SCC(=O)c1ccc2c(c1)OCO2` were, in that order, “inactive” and -4.15%. Take `CC1(C)C(C=C(Cl)Cl)C1C(=O)N(Cc1ccc(Cl)cc1)C1CCS(=O)(=O)C1` (stereo not given): the Potency was 8.2 µM (active) and the cell number change is -12%. On to `O=C(Nc1ccc(Cl)cn1)c1cccc(S(=O)(=O)N2CCCCC2)c1`, for which the Potency result was “inactive” and the cell number change was determined as 14.3%. Take `CCCCOc1ccc(C(=O)N2CCNC(=O)C2CC(=O)OC(C)C)cc1` (stereo not given): the Potency entry is “inactive” and the cell number change was 7.09%. Turning to `O=C(O)/C=C/C(=O)NC1CCC(CC2CCC(NC(=O)/C=C/C(=O)O)CC2)CC1` (stereo not given), the Potency entry is “inactive” and the cell number change was found to be 16.5%. The like results for `Cc1ccc(C)c(NC(=O)COc2coc(CN3CCc4ccccc4C3)cc2=O)c1` were, in that order, 6.51 µM (active) and -25.7%. Turning to `CN(CC(=O)Nc1ccc(Cl)cc1)C(=O)c1cc(-c2cccs2)nn1-c1ccccc1`, the Potency entry is “inactive” and the cell number change is 15.7%. On to `CN(C)S(=O)(=O)c1cccc(-c2nnc(SCC(=O)NCCCCCC(=O)O)n2-c2ccc(F)cc2)c1`, for which the Potency entry is “inactive” and the cell number change is 5.6%. Consider `CN1C(=S)SC(C)(NO)C1(C)C` (stereo not given), for which the Potency is 5.17 µM (active) and the cell number change is -11.6%. For the compound `N=c1c(C(=O)NCCc2ccccc2)cc2c(=O)n3ccccc3nc2n1CCCN1CCOCC1`, the Potency was 6.51 µM (active) and the cell number change was -19%.
